Smad3 FoxH1 inh: Smad3/FoxH1 peptide binding inhibitors, primary screen, biochemical, TR-FRET | Mothers against decapentaplegic homolog 3 (Homo sapiens), P84022 | TR-FRET Smad3/Dy647-FoxH1 peptide binding, europium anti-His | inhibition, % at 25 µM | hit rate 0.29% among 88,000;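 active = compounds that reduce the energy-transfer binding signal between the protein and its labelled peptide by more than half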;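 also: 0% = Smad3 plus labelled peptide maximal FRET and 100% = peptide-only background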
Target sequence (P84022 whole entry, looked up): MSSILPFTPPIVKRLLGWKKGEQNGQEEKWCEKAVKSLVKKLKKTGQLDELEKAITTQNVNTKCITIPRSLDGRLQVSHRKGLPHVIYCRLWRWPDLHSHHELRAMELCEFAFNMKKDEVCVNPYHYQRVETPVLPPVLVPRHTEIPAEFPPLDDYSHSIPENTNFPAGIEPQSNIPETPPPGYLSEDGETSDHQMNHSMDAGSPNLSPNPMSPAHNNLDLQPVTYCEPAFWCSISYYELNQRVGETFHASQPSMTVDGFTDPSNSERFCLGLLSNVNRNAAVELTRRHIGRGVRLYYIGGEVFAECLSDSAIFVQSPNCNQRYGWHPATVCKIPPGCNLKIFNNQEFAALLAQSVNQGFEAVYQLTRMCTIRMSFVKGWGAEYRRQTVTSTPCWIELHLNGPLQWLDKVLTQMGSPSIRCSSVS
ERb coact inh: inhibitors of ERβ-SRC1 coactivator interaction, primary screen, biochemical, TR-FRET, ERβ LBD, SRC-1 peptide; hit rate 1.3% among 86,000; AID 633, 2007; Estrogen receptor beta (Homo sapiens), Q92731; TR-FRET ER-beta LBD / SRC1-Cy5 peptide binding; receptor agonist-loaded with 1 µM estradiol; inhibition, % at 25.6 µM;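 active = compounds whose percent inhibition of the receptor-coactivator binding signal exceeds about 50% in the single-dose screen, limit read from the data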;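 also: 0% = receptor plus peptide wells without compound and 100% = peptide-only wells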
ERa SRC1 inh: ERα–SRC-1 coactivator interaction inhibitors, primary screen, biochemical, TR-FRET, ERα LBD, estradiol-bound | hit rate 1.7% among 86,000 | inhibition, % at 25.6 µM | Estrogen receptor (Homo sapiens), P03372 | TR-FRET ER-alpha LBD / SRC-1 peptide; in the data active = inhibition above about 50%;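 also: 0% = receptor plus peptide control and 100% = peptide only without receptor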
FAK blocker: FAK kinase inhibitors, primary screen, biochemical; Focal adhesion kinase 1 (Homo sapiens), Q05397; biochemical FAK kinase activity assay; inhibition, %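 (tested at 7 µM)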; hit rate 0.84% among 97,000; AID 727, 2007; in the data active = inhibition above about 19%;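 also: 0% = DMSO and 100% = reference compound high control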
ERa SRC1 pot: enhancers of ERα–SRC-1 coactivator binding, primary screen, biochemical, TR-FRET, ERα LBD, low estradiol; TR-FRET ERalpha-LBD/SRC-Cy5 coactivator binding, 2 h; 100 = basal binding, no effect; AID 639, 2007; Estrogen receptor (Homo sapiens), P03372; hit rate 1.3% among 86,000; coactivator binding (% of control), % at 25.6 µM; in the data active = activity above about 200%;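 also: binding measured in presence of low estradiol as agonist stimulus; 0% = peptide alone without receptor and 100% = receptor with peptide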
An asterisk follows results filed as active; [ ] = another dose, or the depositor's remark. Rows were chosen to be rich in hits. Some 3.3% of all compounds tested hit in one or more screens of this group.

How did COc1ccc(/C=N/NC(=O)CO/N=C(\C)c2cccs2)cc1 do in these assays?
FAK blocker: 1

Results for CCCCCCCc1nc2c(=O)n(C)c3ccccc3c2o1 ?
Smad3 FoxH1 inh: 21; ERb coact inh: 19; ERa SRC1 inh: 14; FAK blocker: 0; ERa SRC1 pot: 117

Results for COc1ccc(N2C(=O)c3ccc(NC(C)=O)cc3C2=O)cc1 ?
Smad3 FoxH1 inh: 8; ERb coact inh: 6; ERa SRC1 inh: -9; FAK blocker: -4; ERa SRC1 pot: 107

Results for N=C1CCC[C@H]1C(=S)SCCC(N)=O ?
Smad3 FoxH1 inh: 9

Results for N[C@@H](CC1=CS(=O)(=O)c2ccc(Cl)cc21)C(=O)O ?
Smad3 FoxH1 inh: 77*

What do the screens show for `COc1nc2ccc(C)cc2cc1-c1noc(-c2cccnc2)n1`?
Smad3 FoxH1 inh: 12; ERb coact inh: 22; ERa SRC1 inh: 19; FAK blocker: -3; ERa SRC1 pot: 241*[fluorescence artefact?]

Results for Cc1cc(C)n(-c2nc3c(c(=O)n(Cc4ccc(Cl)c(Cl)c4)c(=O)n3C)n2C)n1 ?
Smad3 FoxH1 inh: 15; ERb coact inh: 34; ERa SRC1 inh: 60*[fluorescence artefact?]; FAK blocker: 2; ERa SRC1 pot: 109

What do the screens show for `Cc1ccc(CN(Cc2cc3cc(C)ccc3[nH]c2=O)C(=O)N2CCOCC2)cc1`?
Smad3 FoxH1 inh: 1; ERb coact inh: -6; ERa SRC1 inh: 0; FAK blocker: 1; ERa SRC1 pot: 484*

Results for Cc1cc(C)c(C#N)c(OCC(=O)c2ccccc2)n1 ?
Smad3 FoxH1 inh: -2; ERb coact inh: -3; ERa SRC1 inh: -1; FAK blocker: -1; ERa SRC1 pot: 108

How did CCC(C)C(NC(=O)C(N)CC(C)C)C(=O)NC(CCC(=O)OCc1ccccc1)C(N)=O (stereo not given) do in these assays?
Smad3 FoxH1 inh: -5; ERb coact inh: -3; ERa SRC1 inh: -1; FAK blocker: 2; ERa SRC1 pot: 211*

Results for O=C(O)[C@H]1CCCC[C@@H]1c1c2ccc(=O)c(O)c-2oc2c(O)c(O)ccc12 ?
Smad3 FoxH1 inh: 101*

How did CC1CCCCN1S(=O)(=O)c1ccc2c(c1)oc(=O)n2CC(=O)O (stereo not given) do in these assays?
Smad3 FoxH1 inh: -4; ERb coact inh: 11; ERa SRC1 inh: -2; FAK blocker: -6; ERa SRC1 pot: 81

How did NC(N)=N/N=C/c1ccc(O)c(C(=O)O)c1 do in these assays?
Smad3 FoxH1 inh: 18

How did CCCSc1nc(SCC(=O)NCc2ccccc2)c2c3c(sc2n1)COC(C)(CC)C3 (stereo not given) do in these assays?
Smad3 FoxH1 inh: -178; ERb coact inh: -2; ERa SRC1 inh: -16; FAK blocker: -3; ERa SRC1 pot: 298*[fluorescence artefact?]

Results for CCOC(=O)COn1c(=O)c(=O)n(OC)c2ccccc21 ?
Smad3 FoxH1 inh: 1; ERb coact inh: 18; ERa SRC1 inh: 14; FAK blocker: 0; ERa SRC1 pot: 101

What do the screens show for `O=C(O)c1ccccc1-c1ccccc1C(=O)Nc1ccc2c(c1)Cc1cc(F)ccc1-2`?
Smad3 FoxH1 inh: 21

What do the screens show for `C=CCn1c(SCC(=O)Nc2ccc(C(=O)OCC)cc2)nnc1-c1cccs1`?
Smad3 FoxH1 inh: inactive; ERb coact inh: 10; ERa SRC1 inh: -45; ERa SRC1 pot: 755*[fluorescence artefact?]

Results for Cc1ccc(C)c2[nH]c(=O)c(C(c3nnnn3CCc3ccccc3)N3CCOCC3)cc12 (stereo not given) ?
Smad3 FoxH1 inh: -5; ERb coact inh: 7; ERa SRC1 inh: 1; FAK blocker: 4; ERa SRC1 pot: 102

What do the screens show for `Cc1ccc(-n2nnnc2SCC(=O)c2c(N)n(CC(C)C)c(=O)n(C)c2=O)cc1`?
Smad3 FoxH1 inh: 3; ERb coact inh: -6; ERa SRC1 inh: -8; FAK blocker: -1; ERa SRC1 pot: 242*

How did O=C(CSc1ncnc2c1oc1ccccc12)Nc1ccccc1C(F)(F)F do in these assays?
Smad3 FoxH1 inh: -7; ERb coact inh: 29; ERa SRC1 inh: 23; ERa SRC1 pot: 721*[fluorescence artefact?]

What do the screens show for `CCOC(=O)C(C)Oc1cccc2c(=O)n(CC(=O)Nc3cccc(OC)c3)ccc12` (stereo not given)?
Smad3 FoxH1 inh: 1; ERb coact inh: 2; ERa SRC1 inh: -5; FAK blocker: 4; ERa SRC1 pot: 113

What do the screens show for `Cc1[nH]c2ccc(-c3nnc(SCC(=O)c4ccccc4F)o3)cc2c1C`?
Smad3 FoxH1 inh: 0; ERb coact inh: 46; ERa SRC1 inh: 70*; FAK blocker: -1; ERa SRC1 pot: 62

How did CC(=C1C(=O)c2ccccc2C1=O)N1CCN(C/C=C/c2ccccc2)CC1 do in these assays?
Smad3 FoxH1 inh: -9; ERb coact inh: -1; ERa SRC1 inh: 4; FAK blocker: -2; ERa SRC1 pot: 93

Results for CCOc1ccc(NC(=O)c2cc3cc4ccc(OC)cc4nc3o2)cc1 ?
Smad3 FoxH1 inh: 32; ERb coact inh: 45; ERa SRC1 inh: 56*; FAK blocker: 13; ERa SRC1 pot: 194

Results for COc1ccc(C)cc1NC(=O)Nc1ccc(Br)cn1 ?
Smad3 FoxH1 inh: 6; ERb coact inh: 34; ERa SRC1 inh: 10; FAK blocker: 5; ERa SRC1 pot: 243*

How did CCCCc1nc2sc3c(SCC(=O)NCc4ccco4)ncnc3c2c2c1CCC2 do in these assays?
Smad3 FoxH1 inh: 30; ERb coact inh: 43; ERa SRC1 inh: 34; FAK blocker: -62; ERa SRC1 pot: 575*[fluorescence artefact?]

How did CCSc1nc2c(cnn2-c2ccc(C)cc2)c(=O)[nH]1 do in these assays?
Smad3 FoxH1 inh: 4; ERb coact inh: 23; ERa SRC1 inh: -19; ERa SRC1 pot: 628*

What do the screens show for `COc1cc(C2N(c3ccccn3)C(=O)C3CCCN32)cc(OC)c1OC` (stereo not given)?
Smad3 FoxH1 inh: 11; ERb coact inh: -5; ERa SRC1 inh: -5; FAK blocker: 2; ERa SRC1 pot: 113

Results for COc1ccc(-c2nc(N3CCCC3)nc3nn4c(C)cc(C)nc4c23)cc1 ?
Smad3 FoxH1 inh: 3; ERb coact inh: -3; ERa SRC1 inh: 12; ERa SRC1 pot: 123

How did COC(=O)c1sc2nc(CSc3nc4ccc(C)cc4[nH]3)[nH]c(=O)c2c1C do in these assays?
Smad3 FoxH1 inh: 7; ERb coact inh: 20; ERa SRC1 inh: 30; FAK blocker: 1; ERa SRC1 pot: 64

How did COc1ccc(Cl)cc1NC(=O)CSc1ncnc2c1oc1ccccc12 do in these assays?
Smad3 FoxH1 inh: 2; ERb coact inh: 16; ERa SRC1 inh: 38; ERa SRC1 pot: 230*

Results for O=C(CSc1nnc2scc(-c3ccccc3)n12)c1ccc2c(c1)OCCO2 ?
Smad3 FoxH1 inh: 4; ERb coact inh: 3; ERa SRC1 inh: -26; FAK blocker: 2; ERa SRC1 pot: 437*[fluorescence artefact?]

Results for COc1ccc(C(=O)c2ccc(OC)c(OC)c2)cc1 ?
Smad3 FoxH1 inh: -13; ERb coact inh: -1; ERa SRC1 inh: -4; FAK blocker: -2; ERa SRC1 pot: 69

How did O=C(O)[C@@H](O)c1ccc(F)cc1 do in these assays?
Smad3 FoxH1 inh: 2

How did C[C@]1(O)CC[C@H]2[C@H]3CC=C4N5CCN=C5CC[C@@]4(C)[C@@H]3CC[C@@]21C do in these assays?
Smad3 FoxH1 inh: -10
